In the supplement of paper PMC8047044:
Where a name gives a salt, the structure may show the parent alone.

System: Neuro-2a
Experiment: neurite formation score, plate-normalized to DMSO control mean 5.04 (score (0-8 scale)); higher = more or longer neurites
Conditions: 1 µM
Experimental: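 Neuro-2a mouse neuroblastoma cells in PLL-coated 96-well plates were pre-treated for 1 h in DMEM(+) with each kinase inhibitor at 1 µM, then switched to serum-free DMEM(-) with inhibitor to induce neurite outgrowth and fixed about 2-3 h later. Three blinded observers scored neurite formation from 0 (no neurites) to 8 (long neurites on almost all cells).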

Row | SMILES | neurite formation score
1 | CC(C)(C)NS(=O)(=O)c1cncc(-c2cc(F)c3nc(N)nn3c2)c1 | 4.36
2 | CNC(=O)c1cc(Oc2ccc(NC(=O)Nc3ccc(Cl)c(C(F)(F)F)c3)c(F)c2)ccn1 [Regorafenib] | 5.24
3 | CN1CCN(c2ccc3nc(-c4c(N)c5c(F)cccc5[nH]c4=O)[nH]c3c2)CC1 [Dovitinib Dilactic acid] | 4.96
4 | O=C1C(c2c(O)[nH]c3ccccc23)=Nc2ccccc21 [Indirubin] | 4.88
5 | FC(F)(F)c1ccc(CNc2ccc(Cc3c[nH]c4ncc(Cl)cc34)cn2)cn1 [Pexidartinib (PLX3397)] | 4.54
6 | CC(C)(C)Cn1c(N)nc2ccc(-c3[nH]c(C(C)(C)C)nc3-c3ccc(F)cc3)nc21 | 4.57
7 | Cc1c[nH]c(/C=C2\C(=O)Nc3ccccc32)c1CCC(=O)O | 6.02
8 | O=c1c(-c2ccc(O)cc2)coc2cc(O)cc(O)c12 [Genistein] | 4.57
9 | C[C@@H](Oc1cc(-c2cnn(C3CCNCC3)c2)cnc1N)c1c(Cl)ccc(F)c1Cl [(R)-Crizotinib] | 4.91
10 | N#Cc1cccc(-c2c[nH]c3ncnc(N4CCOCC4)c23)c1 | 5.21
11 | CN1CC[C@H](c2c(O)cc(O)c3c(=O)cc(-c4ccccc4Cl)oc23)[C@H](O)C1 [Flavopiridol hydrochloride] | 4.47
12 | CC(C)(C#N)c1ccc(N2C(=O)OCc3cnc4ccc(-c5cnc6ccccc6c5)cc4c32)cc1 | 3.63
13 | CCOc1cc(N2CCC(O)CC2)ccc1Nc1ncc2c(n1)N(C)c1ccccc1C(=O)N2C | 4.69
14 | C[S+]([O-])c1ccc(-c2nc(-c3ccc(F)cc3)c(-c3ccncc3)[nH]2)cc1 (configuration not stated) | 4.57
15 | Nc1nc(N)c(N=O)c(OCC2CCCCC2)n1 | 4.57
16 | CC(=O)Nc1cccc(-n2c(=O)n(C3CC3)c(=O)c3c(Nc4ccc(I)cc4F)n(C)c(=O)c(C)c32)c1 | 3.57
17 | CC(C)(O)CC(=O)NCCn1ccc2ncnc(Nc3ccc(Oc4cccc(C(F)(F)F)c4)c(Cl)c3)c21 | 5.14
18 | N#C/C(=C(/N)Sc1ccc(N)cc1)c1ccccc1C(F)(F)F | 3.91
19 | CN1CCN(c2ccc(OC(F)(F)F)c(Nc3ncc4c(n3)-c3c(c(C(N)=O)nn3CCO)CC4)c2)CC1 | 4.88

Row | SMILES | neurite formation score
20 | Cc1ccc(F)c(NC(=O)Nc2ccc(-c3cccc4[nH]nc(N)c34)cc2)c1 [Linifanib (ABT-869)] | 3.14
21 | Cc1ccc(S(=O)(=O)Nc2nc3ccccc3nc2Nc2ccc3nsnc3c2)cc1 | 4.14
22 | N#CC1(c2ccc(NC(=O)c3cccnc3NCc3ccncc3)cc2)CCCC1 [Apatinib] | 4.54
23 | Cc1[nH]c(/C=C2\C(=O)Nc3ccc(S(=O)(=O)N(C)c4cccc(Cl)c4)cc32)c(C)c1C(=O)N1CCN(C)CC1 | 3.57
24 | CNC(=O)c1cc(Oc2ccc(NC(=O)Nc3ccc(Cl)c(C(F)(F)F)c3)cc2)ccn1 [Sorafenib] | 4.24
25 | CC(C)CC(=O)Nc1n[nH]c2c1CN(C(=O)C1CCN(C)CC1)C2(C)C | 4.57
26 | O=C(Nc1cccc(Nc2ncc(Br)c(NCCc3cnc[nH]3)n2)c1)N1CCCC1 | 3.91
27 | Fc1cc(-c2cccc3ncc(-c4cnn(C5CCNCC5)c4)nc23)cc(F)c1CN1CCOCC1 | 4.47
28 | Cc1c(NC(=O)c2ccc(C(C)(C)C)cc2)cccc1-c1cn(C)c(=O)c(Nc2ccc(C(=O)N3CCOCC3)cc2)n1 | 5.57
29 | CNC(=O)c1cc(Oc2ccc(NC(=O)Nc3ccc(Cl)c(C(F)(F)F)c3)cc2)ccn1 [Sorafenib Tosylate] | 4.57
30 | CNC(=O)c1ccccc1Sc1ccc2c(/C=C/c3ccccn3)n[nH]c2c1 | 3.57
31 | CCCCCCCCCCCCCCCc1cccc(O)c1C(=O)O [Anacardic acid] | 4.02
32 | O=C(Nc1ccc(CN2CCOCC2)cc1)c1ccc(-c2cccc(Cl)c2)o1 | 4.9
33 | CC(C)(C)n1nc(-c2ccc(Cl)cc2)c2c(N)ncnc21 | 4.24
34 | Cc1ncc(-c2ccnc(Nc3ccc(S(C)(=O)=O)cc3)n2)n1C(C)C | 4.24
35 | COc1ccccc1-c1cc(Nc2cccc(CS(N)(=O)=O)c2)ncn1 | 4.54
36 | C=CC(=O)Nc1cccc(Oc2nc(Nc3ccc(N4CCN(C)CC4)cc3OC)ncc2Cl)c1 | 4.24
37 | CC(C)[C@H](CO)Nc1nc(Nc2ccc(C(=O)O)c(Cl)c2)c2ncn(C(C)C)c2n1 [Purvalanol B] | 4.63
